# Results from PubChem BioAssay (Tox21).
# Where “and” joins values, the source holds several entries; their conditions need not be identical. Equal values may be shown once. Records with an inconclusive call do not appear. A structure can be active in one record and inactive in another. Calls of active or inactive are those of the source. Unless noted, calls come from the whole dose curve; as a rule, active = well fitted curve in the direction sought with a large enough effect in the repeat runs; inconclusive = weak or mixed curves; inactive = no such curve, though single readings can be large; an effect the other way counts as inactive or inconclusive.
# How the values were obtained:
# [1] = qHTS assay to identify small molecule agonists of H2AX - cell viability counter screen (AID 1224847; calls by dose curve; note: nearly all actives have a fitted effect of over 30% in size; note: potency is the fitted concentration of half-maximal effect)
# Procedure, shortened: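 For this counter screen, overnight-attached CHO-K1 cells received test compounds (15 concentrations, 0.76% DMSO final); 3 hr later at 37C, CellTiter-Glo reagent was added and luminescence recorded after 30 min at room temperature.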
# [2] = qHTS RealTime-Glo MT Cell Viability Assay in HepG2 cells - 24 hour (AID 1224867); note: nearly all actives have a fitted effect of over 50% in size; note: potency is the fitted concentration of half-maximal effect
# Procedure, shortened: (§1)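 Compound treatment began 5 h after plating HepG2 cells (600/well) with NanoLuc luciferase and prosubstrate. Plates stayed at 37 C for 40 h; luminescence was captured at six time points, 0 h through 40 h.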
# [3] = qHTS RealTime-Glo MT Cell Viability Assay in HEK293 cells - 32 hour (AID 1224868); note: nearly all actives have a fitted effect of over 50% in size; note: potency is the fitted concentration of half-maximal effect
# Procedure, shortened: (§2)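 Quantitative high-throughput screen of the Tox21 10K library in HEK293: cells and RealTime-Glo reagents plated together, compound added at 5 h, luminescence monitored through 40 h at 37 C.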
# [4] = A CellTox Green Cytotoxicity Assay to monitor cytotoxicity in HEK293 cells - 40 hour (AID 1224871); note: nearly all actives have a fitted effect of over 45% in size; note: potency is the fitted concentration of half-maximal effect
# Procedure, shortened: (§3)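 Tox21 screen in HEK293: membrane-impermeant cyanine dye fluoresces on binding dead-cell DNA; compound pinned 5 h post-seeding, plates held at 37 C, signal read repeatedly through 40 h.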
# [5] = qHTS RealTime-Glo MT Cell Viability Assay in HEK293 cells - 16 hour (AID 1224872); note: nearly all actives have a fitted effect of over 50% in size; note: potency is the fitted concentration of half-maximal effect
# Procedure, shortened: as §2
# [6] = qHTS RealTime-Glo MT Cell Viability Assay in HepG2 cells - 8 hour (AID 1224873); note: nearly all actives have a fitted effect of over 55% in size; note: potency is the fitted concentration of half-maximal effect
# Procedure, shortened: (§4)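 Real-time viability: cells seeded at 600 per well together with NanoLuc and cell-permeant prosubstrate, compounds added after 5 h incubation. Luminescence tracked at 0, 8, 16, 24, 32 and 40 h of exposure.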
# [7] = qHTS RealTime-Glo MT Cell Viability Assay in HEK293 cells - 40 hour (AID 1224874); conditions: RealTime-Glo luminescence; max response: stronger effect = lower value; note: nearly all actives have a fitted effect of over 50% in size; note: potency is the fitted concentration of half-maximal effect
# Procedure, shortened: (§5)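 HEK293 + NanoLuc + prosubstrate, 600 cells/well; 5 h, 37 C/5% CO2; compound 23 nL in DMSO by pintool; 37 C; luminescence read at 0, 8, 16, 24, 32 and 40 h time points.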
# [8] = A CellTox Green Cytotoxicity Assay to monitor cytotoxicity in HEK293 cells - 24 hour (AID 1224875); note: nearly all actives have a fitted effect of over 45% in size; note: potency is the fitted concentration of half-maximal effect
# Procedure, shortened: as §3
# [9] = A CellTox Green Cytotoxicity Assay to monitor cytotoxicity in HepG2 cells - 16 hour (AID 1224876); note: nearly all actives have a fitted effect of over 45% in size; note: potency is the fitted concentration of half-maximal effect
# Procedure, shortened: (§6)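 Measurements at 0, 8, 16, 24, 32 and 40 h of treatment captured CellTox Green fluorescence in HepG2 cells that had been co-plated with reagent and preincubated 5 h at 37 C/5% CO2.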
# [10] = qHTS RealTime-Glo MT Cell Viability Assay in HepG2 cells - 32 hour (AID 1224877); note: nearly all actives have a fitted effect of over 55% in size; note: potency is the fitted concentration of half-maximal effect
# Procedure, shortened: as §1
# [11] = A CellTox Green Cytotoxicity Assay to monitor cytotoxicity in HepG2 cells - 24 hour (AID 1224878); note: nearly all actives have a fitted effect of over 45% in size; note: potency is the fitted concentration of half-maximal effect
# Procedure, shortened: as §6
# [12] = A CellTox Green Cytotoxicity Assay to monitor cytotoxicity in HepG2 cells - 40 hour (AID 1224879); note: nearly all actives have a fitted effect of over 40% in size; note: potency is the fitted concentration of half-maximal effect
# Procedure, shortened: as §6
# [13] = A CellTox Green Cytotoxicity Assay to monitor cytotoxicity in HEK293 cells - 32 hour (AID 1224881); note: nearly all actives have a fitted effect of over 40% in size; note: potency is the fitted concentration of half-maximal effect
# Procedure, shortened: as §3
# [14] = A CellTox Green Cytotoxicity Assay to monitor cytotoxicity in HepG2 cells - 0 hour (AID 1224882); note: nearly all actives have a fitted effect of over 35% in size
# Procedure, shortened: as §6
# [15] = qHTS assay to identify small molecule antagonists of the estrogen related receptor (ERR) signaling pathway from Tox21 library (AID 1224848); note: nearly all actives have a fitted effect of over 50% in size; note: potency is the fitted concentration of half-maximal effect
# Procedure, shortened: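 ERR cell line, 2,000 cells/well. 6 h settle, then compound (DMSO) added; 18 h at 37 C; ONE-Glo luminescence after 30 min RT.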
# [16] = qHTS assay to identify small molecule agonists of the estrogen related receptor (ERR) signaling pathway from Tox21 library (AID 1224849; calls by dose curve; note: nearly all actives have a fitted effect of over 15% in size); conditions: ERR reporter cell line, ONE-Glo luciferase, 18 h
# Procedure, shortened: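 Tox21 compounds tested for ERR agonism in an NTP reporter cell line: 18 h treatment at 37 C, then ONE-Glo luminescence.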
# [17] = A CellTox Green Cytotoxicity Assay to monitor cytotoxicity in HEK293 cells - 0 hour (AID 1224869); note: nearly all actives have a fitted effect of over 50% in size
# Procedure, shortened: as §3
# [18] = qHTS RealTime-Glo MT Cell Viability Assay in HepG2 cells - 40 hour (AID 1224870); note: nearly all actives have a fitted effect of over 50% in size; note: potency is the fitted concentration of half-maximal effect
# Procedure, shortened: as §4
# [19] = qHTS RealTime-Glo MT Cell Viability Assay in HEK293 cells - 0 hour (AID 1224880)
# Procedure, shortened: as §5
# [20] = at 92.4 µM (top of the series) unless noted
# % is set by controls: 0 for no effect and ±100 for the full control effect.
smiles,measurement,setting,value
CCN=C1C=CC(=C(c2ccc(N(CC)CC)cc2)c2ccc(N(CC)CC)cc2)c2ccccc21,Potency,[1],35.5 µM (active)
same,Potency,[2],17.3 µM (active)
same,Potency,[3],6.88 µM (active)
same,Potency,[4],12.2 µM (active)
same,Potency,[5],13.7 µM (active)
same,Potency,[6],19.4 µM (active)
same,Potency,[7],5.46 µM (active)
same,Potency,[8],19.4 µM (active)
same,Potency,[9],19.4 µM (active)
same,Potency,[10],19.4 µM (active)
same,Potency,[11],17.3 µM (active)
same,Potency,[12],19.4 µM (active)
same,Potency,[13],13.7 µM (active)
same,Potency,[14],inactive
C=CC(=O)OCCOCC(CC)(COCCOC(=O)C=C)COCCOC(=O)C=C,Potency,[15],25.3 µM (active)
same,"activity change, positive = activation",[16]; [20],-76.5% (inactive)
same,Potency,[2],25.6 µM (active)
same,Potency,[3],16.1 µM (active)
same,Potency,[17],inactive
same,Potency,[18],32.2 µM (active)
same,Potency,[4],14.4 µM (active)
same,Potency,[5],18.1 µM (active)
same,Potency,[7],14.4 µM (active)
same,Potency,[9],inactive
same,Potency,[10],28.7 µM (active)
same,Potency,[12],25.6 µM (active)
same,Potency,[19],inactive
same,Potency,[14],inactive
Clc1ccc(C(Cn2ccnc2)OCc2ccsc2Cl)c(Cl)c1 (centres undefined),Potency,[15],18.8 µM (active)
same,"activity change, positive = activation",[16]; [20],-53.5% [at 42.5 µM] (inactive)
same,Potency,[3],19 µM (active)
same,Potency,[17],inactive
same,Potency,[5],15.1 µM (active)
same,Potency,[7],16.9 µM (active)
same,Potency,[8],inactive
same,Potency,[11],21.3 µM (active)
same,Potency,[12],23.9 µM (active)
same,Potency,[19],inactive
same,Potency,[14],inactive
CC1=C(/C=C/C(C)=C/C=C/C(C)=C/C(=O)Nc2ccc(O)cc2)C(C)(C)CCC1,Potency,[15],14 µM (active) and 11.9 µM (active)
same,"activity change, positive = activation",[16]; at 42.5 µM (top of the series),-57.7% (inactive)
same,"activity change, positive = activation",[16]; at 92.4 µM (top of the series),-54.4% (inactive)
same,Potency,[2],inactive and 26.8 µM (active)
same,Potency,[3],1 µM (active) and 425 nM (active)
same,Potency,[17],inactive
same,Potency,[4],inactive
same,Potency,[5],796 nM (active) and 477 nM (active)
same,Potency,[6],inactive and 23.9 µM (active)
same,Potency,[8],inactive
same,Potency,[9],inactive
same,Potency,[10],inactive and 26.8 µM (active)
same,Potency,[12],50.2 µM (active) and 23.9 µM (active)
same,Potency,[19],inactive
same,Potency,[13],inactive
same,Potency,[14],inactive
Brc1ccccc1-c1ccccc1,Potency,[15],inactive
same,Potency,[2],inactive
same,Potency,[3],inactive
same,Potency,[17],inactive
same,Potency,[18],inactive
same,Potency,[6],inactive
same,max response,[7],-2.43% (inactive)
same,Potency,[9],41.3 µM (active)
same,Potency,[11],46.3 µM (active)
same,Potency,[12],1.84 µM (active)
same,Potency,[19],inactive
same,Potency,[13],20.7 µM (active)
same,Potency,[14],inactive
Cc1cc(Nc2ccc(O)cc2)ccc1N,Potency,[15],19.2 µM (active)
same,"activity change, positive = activation",[16]; [20],-47.7% (inactive)
same,Potency,[2],48.8 µM (active)
same,Potency,[3],19.4 µM (active)
same,Potency,[17],inactive
same,Potency,[4],24.4 µM (active)
same,Potency,[5],24.4 µM (active)
same,Potency,[6],43.5 µM (active)
same,Potency,[7],19.4 µM (active)
same,Potency,[9],inactive
same,Potency,[11],inactive
same,Potency,[13],43.5 µM (active)
same,Potency,[14],inactive
c1cc2c3c(c1)ccc1cccc(c13)C2,Potency,[15],70.1 µM (active)
same,"activity change, positive = activation",[16]; [20],-42.3% (inactive)
same,Potency,[2],inactive
same,Potency,[17],inactive
same,Potency,[4],50 µM (active)
same,Potency,[5],inactive
same,Potency,[6],inactive
same,max response,[7],-20.7% (inactive)
same,Potency,[8],56.1 µM (active)
same,Potency,[9],inactive
same,Potency,[10],inactive
same,Potency,[11],inactive
same,Potency,[12],inactive
same,Potency,[19],inactive
same,Potency,[13],50 µM (active)
same,Potency,[14],inactive
CSc1ccc2c(c1)N(CCC1CCCCN1C)c1ccccc1S2 (centres undefined),Potency,[15],27.2 µM (active)
same,Potency,[2],48.8 µM (active) and 23.9 µM (active)
same,Potency,[3],15.4 µM (active)
same,Potency,[17],inactive
same,Potency,[18],30.8 µM (active)
same,Potency,[4],30.8 µM (active)
same,Potency,[5],17.3 µM (active)
same,Potency,[6],54.7 µM (active) and 23.9 µM (active)
same,Potency,[7],15.4 µM (active)
same,Potency,[8],24.4 µM (active)
same,Potency,[9],54.7 µM (active) and 26.8 µM (active)
same,Potency,[10],43.5 µM (active) and 26.8 µM (active)
same,Potency,[11],38.7 µM (active) and 23.9 µM (active)
same,Potency,[12],34.5 µM (active) and 23.9 µM (active)
same,Potency,[13],30.8 µM (active)
same,Potency,[14],inactive
CN1[C@@H]2CC[C@@H]1CC(OC(=O)C(CO)c1ccccc1)C2 (some centres undefined),Potency,[1],inactive
same,Potency,[2],inactive
same,Potency,[3],inactive
same,Potency,[18],inactive
same,Potency,[4],inactive
same,Potency,[5],inactive
same,Potency,[8],inactive
same,Potency,[9],inactive
same,Potency,[10],inactive
same,Potency,[11],inactive
same,Potency,[12],inactive
same,Potency,[19],inactive
same,Potency,[14],inactive
Cc1ccc(-n2[nH]c(C)c(N=Nc3cccc(-c4cccc(C(=O)O)c4)c3O)c2=O)cc1C,Potency,[1],inactive
same,Potency,[3],23.9 µM (active)
same,Potency,[18],inactive
same,Potency,[4],inactive
same,Potency,[6],inactive
same,Potency,[7],21.3 µM (active)
same,Potency,[8],inactive
same,Potency,[9],inactive
same,Potency,[11],inactive
same,Potency,[12],inactive
same,Potency,[19],inactive
same,Potency,[13],inactive
same,Potency,[14],inactive
CCCCCCCOC(=O)c1ccc(O)cc1,Potency,[1],101 µM (active)
same,Potency,[2],inactive
same,Potency,[3],24.6 µM (active) and 21.9 µM (active)
same,Potency,[18],inactive
same,Potency,[4],inactive and 24.5 µM (active)
same,Potency,[5],24.6 µM (active) and 21.9 µM (active)
same,Potency,[7],24.6 µM (active) and 19.5 µM (active)
same,Potency,[8],inactive
same,Potency,[9],inactive and 38.9 µM (active)
same,Potency,[10],inactive
same,Potency,[11],24.5 µM (active)
same,Potency,[12],24.5 µM (active)
same,Potency,[19],inactive
same,Potency,[13],inactive
same,Potency,[14],inactive
